Screening data (PubChem)
Only a sample is shown.
VCAM1 TNFa pot – TNF alpha stimulated VCAM1 expression potentiation | activation, % at 2 µM | HUVEC TNFa-stimulated VCAM-1 immunofluorescence, high-content imaging; scaled per plate to unstimulated/TNFa-only wells | 0.19% of 93,000 active | AID 808;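 active = activation above the screen mean plus 3 SD, with well images confirming the hit on visual review, cut at about 28% in these data, passing the limit was not always enough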;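 also: signal is the number of cytoplasmic VCAM-1 stained grains per positive cell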
Numbers without * were called inactive.

Cc1cc2ncn(C(=O)N3CCCC3)c2cc1C was read as VCAM1 TNFa pot -12.
CN(C)S(=O)(=O)N(CC(=O)Nc1cccc(F)c1)c1ccccc1 was read as VCAM1 TNFa pot -4.
Screening O=C(c1cn(-c2ccccc2)nc1-c1cccs1)N1CCN(c2ccccn2)CC1 returned VCAM1 TNFa pot -6.
Cc1c(NC(=O)C(C)Sc2n[nH]c(N)n2)c(=O)n(-c2ccccc2)n1C (stereo not given) was read as VCAM1 TNFa pot 7.
Screening Cc1cc(C)c(S(=O)(=O)N(C2=NCCS2)S(=O)(=O)c2c(C)cc(C)cc2C)c(C)c1 returned VCAM1 TNFa pot 11.
For Cn1c(=O)c2c(-c3ccncc3)c3c(nc2n(C)c1=O)-c1ccccc1C3=O the results were VCAM1 TNFa pot 20.
Screening CCOC(=O)C(C)n1cnc2c(cnn2-c2ccc(Cl)cc2)c1=O (stereo not given) returned VCAM1 TNFa pot -3.
Screening CCNc1nc(NCc2ccccc2)nc(Oc2ccc(=O)[nH]n2)n1 returned VCAM1 TNFa pot -4.
CC(C)(C)C(=O)/C(=C\c1cccc([N+](=O)[O-])c1)n1cncn1 was read as VCAM1 TNFa pot -90.
Screening CCN(C(=O)CSc1nc2ccccc2n1CCc1ccccc1)C1CCS(=O)(=O)C1 (stereo not given) returned VCAM1 TNFa pot 0.
For CCOCCCNC(=O)CCSc1ccc(C)cc1 the results were VCAM1 TNFa pot 10.
Screening CCCC(=O)NCCCc1nc2ccccc2n1CCC returned VCAM1 TNFa pot -4.
For O=C(NCCN1CCN(c2ccccc2F)CC1)C1CCCN(S(=O)(=O)c2cnc[nH]2)C1 (stereo not given) the results were VCAM1 TNFa pot 5.
Screening CCOC(=O)c1ccc(-n2nc(C(F)(F)F)c3c(C)cc(=O)oc32)cc1 returned VCAM1 TNFa pot 57*.
Screening O=c1oc(-c2cccs2)nc2sc3c(c12)CCCCC3 returned VCAM1 TNFa pot 37*.
`CC(C)(C)NS(=O)(=O)c1ccc(CCC(=O)N2CCCCC2)cc1` gave VCAM1 TNFa pot -27.
`CC(C)Cn1cc(C(=O)NCCCOC(C)C)c2c3ccccc3n(C)c2c1=O` gave VCAM1 TNFa pot -9.
CSc1n[nH]c(NCc2cccs2)n1 was read as VCAM1 TNFa pot 35.
`O=C(NCc1ccco1)c1ccccc1F` gave VCAM1 TNFa pot 1.
For CN(C)CC(C)(C)CNS(=O)(=O)c1ccc(Cl)c(Cl)c1 the results were VCAM1 TNFa pot 5.
`CCOC(=O)CSc1nc2ccc(C)cc2cc1C#N` gave VCAM1 TNFa pot -9.
Screening O=C(NCc1ccco1)c1n[nH]c(=O)c2ccccc12 returned VCAM1 TNFa pot -5.
COC(=O)[C@H](Cc1ccccc1)NC(=O)N1CCN(Cc2ccccc2)CC1 was read as VCAM1 TNFa pot -6.
CCOC(=O)c1c(-c2ccc(Cl)cc2)cn2ccccc12 was read as VCAM1 TNFa pot -4.
For COc1ccc(Cc2nn3c(-c4ccccc4Br)nnc3s2)cc1 the results were VCAM1 TNFa pot 7.
`CC(C)CC(=O)NCc1ccc(F)cc1` gave VCAM1 TNFa pot -5.
For CN(CC(=O)N1CCN(c2ccccc2)CC1)S(=O)(=O)c1cnc[nH]1 the results were VCAM1 TNFa pot -4.
`COC(=O)C(C)Oc1ccc2c3c(c(=O)oc2c1)CCCCC3` (stereo not given) gave VCAM1 TNFa pot -40.
`CCSc1nc2ccccc2n1C(=O)/C=C\c1ccc(OC)c(OC)c1` gave VCAM1 TNFa pot -94.
For Clc1ccc(CSc2cc3c(nn2)-c2ccccc2CC3)cc1 the results were VCAM1 TNFa pot -10.
Cc1ccccc1OC(=O)n1c(=S)oc2cc(Cl)ccc21 was read as VCAM1 TNFa pot -7.
`CCOC(=O)N1CCN(C(=O)c2cc(S(=O)(=O)N3CCCC3)cn2C)CC1` gave VCAM1 TNFa pot 4.
For CCCCC1CC1C(=O)Nc1ncc2c(n1)CC(C)(C)CC2=O (stereo not given) the results were VCAM1 TNFa pot 3.
Cn1c(=O)c(C(=O)c2ccccc2)nc2ccccc21 was read as VCAM1 TNFa pot -7.
For CN(C)S(=O)(=O)c1cccc(NC(=O)Cn2cnc3ccccc3c2=O)c1 the results were VCAM1 TNFa pot -6.
For Cc1[nH]n(-c2ccc([N+](=O)[O-])cc2)c(=O)c1C=NCCN1CCN(C(=O)c2cccc(F)c2)CC1 the results were VCAM1 TNFa pot -6.
For Cc1cccc(-n2c(SCc3cc(=O)n4c(C)cccc4n3)nc3[nH]ncc3c2=O)c1 the results were VCAM1 TNFa pot 0.
For Brc1ccc(-c2nc(N/N=C/c3cccnc3)c3ccccc3n2)cc1 the results were VCAM1 TNFa pot -41.
For O=C(COc1ccc(S(=O)(=O)N2CCCCC2)cc1)NC1CCCCC1 the results were VCAM1 TNFa pot -4.
Screening COc1ccc2oc(=O)c(C(=O)NCc3cccnc3)cc2c1 returned VCAM1 TNFa pot 15.
